# How the values were obtained:
# Settings in all cases: concentration: 1 μM, replicates: in singlicate; n = 1
# HASPIN = system: T1, HASPIN
# T1 construct: gene GSG2
# HCK = system: HCK
# HIPK1 = system: HIPK1
# HIPK2 = system: HIPK2
# HIPK3 = system: HIPK3
# HIPK4 = system: HIPK4
# HPK1 = system: HPK1
# HUNK = system: HUNK
# ICK = system: ICK
# IGF1R = system: IGF1R
# IKK-alpha = system: T2, IKK-alpha
# T2 construct: gene CHUK
# IKK-beta = system: T3, IKK-beta
# T3 construct: gene IKBKB
# IKK-epsilon = system: T4, IKK-epsilon
# T4 construct: gene IKBKE
# INSRR = system: INSRR
# INSR = system: INSR
# IRAK1 = system: IRAK1
# IRAK3 = system: IRAK3
# IRAK4 = system: IRAK4
# ITK = system: ITK
# [1] = system: JAK1(JH1domain-catalytic)
# 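Also: KINOMEscan kinase panel screen.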
SMILES,%Inh (HASPIN) [%],%Inh (HCK) [%],%Inh (HIPK1) [%],%Inh (HIPK2) [%],%Inh (HIPK3) [%],%Inh (HIPK4) [%],%Inh (HPK1) [%],%Inh (HUNK) [%],%Inh (ICK) [%],%Inh (IGF1R) [%],%Inh (IKK-alpha) [%],%Inh (IKK-beta) [%],%Inh (IKK-epsilon) [%],%Inh (INSRR) [%],%Inh (INSR) [%],%Inh (IRAK1) [%],%Inh (IRAK3) [%],%Inh (IRAK4) [%],%Inh (ITK) [%],%Inh [1] [%]
CCn1c(-c2nonc2N)nc2c(C#CC(C)(C)O)nc(OC[C@H](N)c3ccccc3)cc21 [GSK943949],22,0,21,0,14,0,30,3,0,0,0,0,13,0,0,0,0,8,0,19
COc1ccc(Nc2nccc(N3CCC(NC(=O)Nc4cccc(OC)c4)C3)n2)cc1 (centres unmarked) [GSK1379742],10,0,0,28,19,0,56,24,0,0,24,19,0,0,0,0,15,6,11,12
CCc1ccc(-c2ccc3c(c2)-c2c(cnn2C)S(=O)(=O)N3C)cc1,0,0,0,0,11,8,17,0,4,4,0,7,0,7,0,0,11,0,2,0
CC(=O)Nc1nc2cnc(Nc3cc(NC(=O)c4cccc(C5(C#N)CC5)c4Cl)ccc3C)nc2s1,0,53,27,0,0,6,1,12,0,0,7,6,0,0,0,10,24,21,0,17
COc1cccc(C2=C(Nc3ccc(Cl)c(C(=O)O)c3)C(=O)NC2=O)c1 [SB-390769],0,0,7,0,11,0,55,0,10,26,100,100,91.1,8,100,48,0,31,14,100
Cc1ccc(C(=O)Nc2ccc(Nc3ccnc4cc(-c5nccs5)ccc34)cc2O)cc1.Cl [GW494702],82,93.4,0,37,1,0,1,30,28,0,20,7,0,1,100,22,2,5,0,0
c1ccc(Oc2ccc(Nc3ccnc4cc(-c5ccc(CNCCN6CCOCC6)o5)ccc34)cc2)nc1 [GW567145],43,76,0,0,10,0,15,12,0,0,28,0,27,0,11,20,0,0,0,5
CCS(=O)(=O)c1ccc(OC)c(Nc2nccc(-c3c(-c4cccc(NC(=O)c5c(F)cccc5F)c4)nn4ncccc34)n2)c1 [GSK326180],0,77,0,0,1,0,25,22,21,57,27,27,13,21,45,28,1,29,5,20
CCCCc1nn2ncccc2c1-c1ccnc(Nc2ccc(N3CCN(C)CC3)cc2)n1 [GW684941],25,73,24,0,32,71,61,0,17,16,41,23,16,21,36,94.9,79,43,5,0
c1ccc(-c2cnc3nccnn23)cc1 [AH20685],0,0,0,0,0,0,37,0,0,31,49,1,5,0,24,0,1,8,2,0

# Reference: publication PMC5540273 (PLoS ONE, 2017)
